From PubChem BioAssay AID2315 (National Center for Advancing Translational Sciences (NCATS), 2010)
The campaign covered roughly 290,000 compounds. About 27,000 (9.3%) were called active. The list comes from a sample in which actives are over-represented; it also holds similar structures and randomly drawn compounds. A number with no mark means an inactive call. Cut-off read from the data, not from the text of the source: active = inhibition mostly above about 28% (no sharp cut-off); inactive = mostly below about 43%.

experiment: A qHTS for Small Molecule Inhibitors of Shiga Toxin; details: Vero cells, Shiga toxin protein synthesis inhibition reporter; at 38.7 µM, stronger effect = higher value; for inhibition: 0% is about no effect

Row | Structure (SMILES) | inhibition
1 | COc1ccc(NC(=O)C2COc3ccccc3O2)cc1 (stereo not drawn) | 70.7% (active)
2 | Cc1cc(C)cc(OCC(=O)NC(C)c2ccccc2)c1 (stereo not drawn) | 16.2%
3 | COc1ccc(NC(=O)N2CCC(Cc3ccccc3)CC2)cc1 | 35.2%
4 | O=C(Cc1ccc(F)cc1)NC1CCCC1 | -4.53%
5 | Cc1cc(C)nc(NS(=O)(=O)c2ccc(N3C(=O)C4CCCCC4C3=O)cc2)n1 (stereo not drawn) | -4.6%
6 | O=C(COC(=O)c1cccc(Br)c1)Nc1cccc2c1C(=O)c1ccccc1C2=O | 31.4% (active)
7 | Cc1cccc(C)c1NC(=O)C(Cl)C(=O)c1ccccc1 (stereo not drawn) | -15.6%
8 | CC(C)CC(=O)NC(=S)Nc1cc(C(=O)O)ccc1Cl | 30.7%
9 | O=C(Nc1nc(-c2ccc(-c3ccccc3)cc2)cs1)c1cnccn1 | 34.8% (active)
10 | O=C(O)CC/C(=C\c1cc2c(cc1Br)OCO2)c1nc2ccccc2s1 | -7.28%
11 | CC(C)C[C@H](NC(=O)C1CCC(CNC(=O)[C@@H]2CCCN2C(=O)OC(C)(C)C)CC1)C(=O)O (stereo partly drawn) | -6.01%
12 | CCc1cc(C(=O)c2ccc(OC)cc2)c(NC(=O)CN2CCN(C)CC2)s1 | -6.04%
13 | c1ccc(CSc2nnc(-c3ccco3)n2Cc2ccccc2)cc1 | 94.3% (active)
14 | Cc1ccc(C(=O)Nc2nc(N)n(-c3ccccc3)n2)cc1 | 38.4% (active)
15 | COc1cc(OC)cc(C(=O)NCCSCc2ccc(Cl)cc2)c1 | -9.78%
16 | O=C(Nc1ccccc1N1CCOCC1)c1ccc(OCc2cscn2)cc1 | 3.77%
17 | Cc1oc2nc(SCC(=O)Nc3ccc(S(N)(=O)=O)cc3)nc(NC(=O)c3ccccc3)c2c1C | -13.4%
18 | Nc1nc(SC23CC4CC(CC(C4)C2)C3)ns1 | 1.53%
19 | N#Cc1ccccc1NC(=O)c1ccc2c(c1)OCO2 | 22.7%
20 | COc1ccc(NC(C(=O)Nc2cccc(C(C)=O)c2)c2ccccc2)cc1 (stereo not drawn) | 27.6% (active)
21 | O=C(Nc1ccncc1)c1c(F)cccc1F | -10.9%
22 | COCCNc1ccc(-c2n[nH]c(=O)c3ccccc23)cc1[N+](=O)[O-] | -2.3%
23 | Cc1ccc(S(=O)(=O)Cc2cc(-c3ccc(Cl)cc3)no2)cc1 | 8.79%
24 | COc1ccc(-n2ncc3c2CC(C)(C)CC3NC(=O)CCc2c(C)nn(C)c2C)cc1 (stereo not drawn) | -7.46%

Row | Structure (SMILES) | inhibition
25 | COc1ccc(-c2cc(C(=O)NCCCn3ccnc3)no2)cc1 | 46.8%
26 | COc1cc(/C=N/O)ccc1OCc1ccc([N+](=O)[O-])cc1 | 82.1% (active)
27 | COc1ccc(S(=O)(=O)N2CCN(C(=S)NCC3CCCO3)CC2)cc1OC (stereo not drawn) | -11.6%
28 | CCN(CC)c1ccc(C(=O)OCC(=O)c2ccco2)cc1 | 46.8%
29 | O=C(c1cccs1)N1CCCC(c2nc(-c3ccc(F)cc3)no2)C1 (stereo not drawn) | 82.3% (active)
30 | CN(C(=O)CSc1nncc2ccccc12)C1CCCCC1 | 69.8% (active)
31 | Cc1ccc(-c2csc(NC(=O)Cc3cccs3)n2)cc1C | 37.6%
32 | O=C(Cn1ncc2c3ccccc3n(Cc3ccccc3)c2c1=O)NCCCN1CCOCC1 | 10.5%
33 | Cc1ccc(C(=O)N/C(=C\c2cn(S(=O)(=O)N(C)C)c3ccccc23)C(=O)N2CCCC2)cc1 | -2.9%
34 | O=C(c1cc(-c2ccc(O)cc2)on1)N1CCOCC1 | 62% (active)
35 | OC(CNCC1CCCO1)Cn1c2ccc(Br)cc2c2cc(Br)ccc21 (stereo not drawn) | -17.6%
36 | Cc1ccc(S(=O)(=O)N(NC2=NS(=O)(=O)c3ccccc32)C(=O)c2ccccc2)cc1 | -6.05%
37 | CCNC(=O)CSc1nc(-c2ccccc2)cs1 | 74.3% (active)
38 | COc1ccc(OC)c(NC(=O)c2ccc3c(c2)CCN3S(C)(=O)=O)c1 | -5.31%
39 | O=C(NCCCN1CCOCC1)c1cc(-c2ccc(Cl)cc2)on1 | 23.1%
40 | Cc1oc2cc3oc(=O)ccc3cc2c1C | 40.7% (active)
41 | O=C(NCCCN1CCOCC1)c1ccc2c(c1)N(Cc1cccc(F)c1)C(=O)c1ccccc1S2 | -12.3%
42 | CCc1ccc(CNC(=O)C2CCN(c3nnc(C)c4c(C)n(-c5ccc(C)cc5)nc34)CC2)cc1 | -5.47%
43 | O=C(NNC(=S)Nc1ccc(F)cc1)[C@H]1C[C@@H]1c1ccccc1 | -8.83%
44 | Cc1cccc(N2CCN(C(=O)c3cccc(N4C(=O)C5C6C=CC(C6)C5C4=O)c3)CC2)c1C (stereo not drawn) | -9.11%
45 | CC1CCN(C(=O)c2ccc(CSc3ccc(Cl)cc3)cc2)CC1 | 0.865%
46 | Cc1nc2ccc(C(=O)N(C)CC3CCCN(CCc4ccc(Cl)cc4)C3)cc2[nH]1 (stereo not drawn) | -8.28%
47 | O=C(Nc1cccnc1)c1ccc(Cl)c([N+](=O)[O-])c1 | 52.4%
48 | Cc1ccc(NC(=O)[C@H](Cc2ccccc2)NC(=O)C2CCNCC2)cc1 | -0.595%

Row | Structure (SMILES) | inhibition
49 | O=C(O)c1ccc2c(c1)C(=O)N(c1ccc(/C=C/C(=O)c3ccccc3)cc1)C2=O | 70.9% (active)
50 | Cc1ccc(C(=O)NC2CCN(C(=O)Nc3ccccc3Cl)CC2)cc1 | -5.62%
51 | O=C(O)c1ccc(N/N=C/c2ccc3ncccc3c2)cc1 | 45.9% (active)
52 | O=S(=O)(Oc1ccccc1C(=S)N1CCOCC1)c1ccc(Cl)cc1 | -36.2%
53 | O=C(NCCN1CCCC(O)C1)c1cc(COc2c(F)cccc2F)on1 (stereo not drawn) | -6.84%
54 | COc1ccc(C2=NOC3(CC(=O)N(c4ccc(C)cc4)C3=O)C2)cc1 (stereo not drawn) | 36.5%
55 | O=C(Nc1cccnc1Cl)c1cc(-c2ccccc2O)on1 | 73.1% (active)
56 | COC(=O)CCc1ccccc1S(=O)(=O)N(CCC(=O)OC)Cc1ccccc1 | -5.55%
57 | NS(=O)(=O)c1ccc(NC(=S)NC(=O)c2cccc(Br)c2)cc1 | 4.4%
58 | CC(C)(C)n1nnnc1C(c1ccccc1F)N1CCN(C(=O)c2ccco2)CC1 (stereo not drawn) | 2.73%
59 | CSc1ccccc1OCc1cc(C(=O)N(C)CCc2c(C)n[nH]c2C)no1 | -3.19%
60 | COc1ccc(C2=NN(c3nc4ccccc4s3)C(=O)C2)cc1 | 72.3% (active)
61 | CC(=O)Nc1ccc(NC(=O)C2CCCN2S(=O)(=O)c2cccc(C(F)(F)F)c2)cc1 (stereo not drawn) | -1.36%
62 | CCN(CC)c1ccc(/C=N/Nc2nc(C)cc(C)n2)c(O)c1 | 28.1% (active)
63 | COc1cccc(C2CC(c3cccs3)=NN2C(=O)CSC2=NCCS2)c1OC (stereo not drawn) | -5.1%
64 | Cc1ccc2cccc(OCCCOc3ccccc3CO)c2n1 | 25.2%
65 | CCCCNC(=O)Nc1c(C)cc(SC#N)cc1C | 12.6%
66 | COc1ccc(NC(=O)C(C)SCc2ccccc2)cc1 (stereo not drawn) | 40.5%
67 | O=C(COc1ccccc1[N+](=O)[O-])NC1CC1 | 19.4%
68 | COc1ccc(N(C)S(=O)(=O)c2ccc3c(c2)CC(C)N3C(=O)C2CC2)c(OC)c1 (stereo not drawn) | 14.9%
69 | CCOc1ccc(C(C)=O)cc1COC(=O)c1cnc(Cl)c(Cl)c1 | 14.4%
70 | CCCC[C@]12Cc3cc(OC)c(OC)cc3C(O1)C1=C(CC3(CCCCC3)OC1=O)O2 | inactive
71 | COc1cc(C(=O)NCc2ccncc2)cc(Br)c1OCc1ccccc1 | -9.85%
72 | COc1cccc(CN(C)C(=O)CC23CC4CC(CC(C4)C2)C3)c1OC | -11.5%

Row | Structure (SMILES) | inhibition
73 | CC(=O)c1cc(C#N)c(N2CCCCC2)nc1C | 1.31%
74 | O=S(=O)(c1ccc(Br)cc1)c1nc(-c2ccccc2)oc1N1CCOCC1 | -6.09%
75 | CCCc1cc(=O)oc2c(C)c(OCC(=O)NCc3ccccn3)ccc12 | -5.37%
76 | COc1ccc(C(=O)Nc2cccnc2)cc1C(=O)Nc1cccnc1 | 9.57%
77 | CCn1c2ccccc2c2cc(NC(=O)CNC)ccc21 | -4.7%
78 | CCC(C)(C)NC(=O)C(c1ccc(O)cc1)N(Cc1ccco1)C(=O)CCC(=O)Nc1ccccn1 (stereo not drawn) | -12.1%
79 | CCOc1cc(C2/C(=C(/O)c3ccc(S(=O)(=O)N4CCCCC4)cc3)C(=O)C(=O)N2CCOC)ccc1O (stereo not drawn) | -10.6%
80 | Cc1ccc(-c2nnc(SC(C)C#N)n2N)cc1 (stereo not drawn) | 12.2%
81 | COc1ccc(C(=O)NCCSc2ccccc2C)cc1 | 47.6% (active)
82 | COc1ccc(CCNC(=O)c2cc(-c3ccc4c(c3)OCO4)on2)cc1OC | -10.3%
83 | Nc1nnnn1/N=C/c1cccc(Br)c1 | 18.9%
84 | COc1ccc(S(=O)(=O)N2CCOC2CNC(=O)C(=O)NCc2ccncc2)cc1OC (stereo not drawn) | -13.1%
85 | COc1ccc(-c2ccc(OC)c(C3C4C=CCC(C)C4C(=O)N3Cc3ccccc3)c2)cc1C (stereo not drawn) | 31.9%
86 | CCN(CC)CCNCC(=O)Nc1ccc(Oc2ccccc2)cc1 | 3.13%
87 | O=C(NNC(=O)C1CCCC1)c1ccc(F)cc1 | 10.8%
88 | COC(=O)CCNc1ccc2c(c1)OCCO2 | 155% (active)
89 | N#CC1=C(N)Oc2c(c(=O)oc3ccccc23)C1c1ccccc1OC(=O)c1cccs1 (stereo not drawn) | -8.1%
90 | COC(=O)c1cccc([N+](=O)[O-])c1CS(=O)(=O)c1ccc(C)cc1 | -10.2%
91 | CN(CC(=O)Nc1ccccc1C(F)(F)F)C(=O)Cc1ccccc1F | 16.3%
92 | Cc1cccc(CN2CCC(CNC(=O)Nc3ccc(F)c(Cl)c3)CC2)c1 | -4.78%
93 | O=C(Nc1c2c(nn1-c1ccccc1)CS(=O)(=O)C2)C1CCCC1 | -3.43%
